Common to all, as to assay: NCI-60 one-dose screen, 48 h (100 = growth as untreated, 0 = no growth, -100 = all killed)
The test system of one assay is EKVX NSCLC. As to conditions: 10 µM unless noted.
The test system of the next assay is SN12C renal. The note with it: 10 µM unless noted.
The next assay relates to UO-31 renal. The note with it: 10 µM unless noted.
A further assay relates to TK-10 renal. As to conditions: 10 µM unless noted.
In the next assay the test system is ACHN renal. As to conditions: 10 µM unless noted.
For another assay, the system named is A498 renal. The note with it: 10 µM unless noted.
For another assay, the system named is CCRF-CEM leukemia. As to conditions: 10 µM unless noted.
For a further assay, the system named is MOLT-4 leukemia. As to conditions: 10 µM unless noted.
The next assay has as its system SR leukemia. The note with it: 10 µM unless noted.
A further assay relates to RPMI-8226 leukemia. As to conditions: 10 µM unless noted.
The test system of a further assay is OVCAR-8 ovarian. As to conditions: 10 µM unless noted.
Another assay has as its system OVCAR-5 ovarian. The note with it: 10 µM unless noted.
For another assay, the system named is OVCAR-4 ovarian. The note with it: 10 µM unless noted.
The next assay concerns SK-OV-3 ovarian. The note with it: 10 µM unless noted.
The subject of the next assay is IGROV1 ovarian. The note with it: 10 µM unless noted.
The subject of a further assay is OVCAR-3 ovarian. As to conditions: 10 µM unless noted.
A further assay has as its system HS 578T breast. As to conditions: 10 µM.
In the next assay the test system is NCI/ADR-RES ovarian. As to conditions: 10 µM unless noted.

About 83,000 compounds went through this panel and 20% of them were active in at least one assay; those are over-represented in the sample as a whole.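 The test compound was applied at a single concentration to cells in 96-well plates for 48 hours, and percent growth was recorded.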 Unmarked numbers belong to inactive results. Calls of active or inactive are those of the source. How the source made its calls: active means growth percent below 10; inactive means the rest.

Among the data in PubChem BioAssay (NCI) are growth values, retold here.

In the case of `Cc1ccc(NC(=O)c2nc(S(C)=O)oc2-c2ccc(F)cc2)cc1Nc1nccc(-c2cccnc2)n1` (centres undefined), the growth with EKVX NSCLC was 73.8%; in the assay on SN12C renal it was 38.7%; in the assay with UO-31 renal it was 84.5%; with TK-10 renal it was 130%; in the assay on ACHN renal, 31.5%; with A498 renal, 107%. Further, the growth with CCRF-CEM leukemia was 2.57% (active); in the assay with MOLT-4 leukemia, 0.215% (active); in the assay with SR leukemia it was -14.7% (active); in the assay on RPMI-8226 leukemia, 5.05% (active); with OVCAR-8 ovarian, 37.9%; in the assay with OVCAR-5 ovarian, 112%. Besides, the growth with OVCAR-4 ovarian is 108%; with SK-OV-3 ovarian it was 90.3%; in the assay on IGROV1 ovarian, 33.1%; in the assay on OVCAR-3 ovarian, 18.8%; with HS 578T breast, 82%; in the assay with NCI/ADR-RES ovarian it was 95.9%.

For `COc1ccc(/C(=C\c2cc(OC)c(OC)c(OC)c2)C(=O)N2CCNCC2)cc1`, the growth was 105% in the assay on EKVX NSCLC; 101% with SN12C renal; 83.4% in the assay with UO-31 renal; 94.6% in the assay on TK-10 renal; 98% in the assay with ACHN renal; 85.6% with A498 renal. Further, the growth in the assay on CCRF-CEM leukemia was 96.1%; in the assay on MOLT-4 leukemia it was 87.2%; in the assay with SR leukemia, 94.6%; with RPMI-8226 leukemia it was 95.1%; with OVCAR-8 ovarian, 105%; in the assay with OVCAR-5 ovarian, 102%. Also, the growth is 110% with OVCAR-4 ovarian; 108% in the assay on SK-OV-3 ovarian; 102% in the assay on IGROV1 ovarian; 108% in the assay on OVCAR-3 ovarian; 102% in the assay with HS 578T breast; 98.3% in the assay with NCI/ADR-RES ovarian.

On to `Cc1ccc(NC(=O)c2nc(S(C)(=O)=O)oc2-c2ccc(F)cc2)cc1Nc1ccc2ncn(C)c(=O)c2c1`, for which the growth in the assay on EKVX NSCLC is 72.7%; in the assay on SN12C renal, 67.7%; with UO-31 renal, 72.5%; with TK-10 renal it was 90.8%; in the assay with ACHN renal, 48.4%; with A498 renal, 130%. Moreover, the growth in the assay on CCRF-CEM leukemia is 16.3%; in the assay with MOLT-4 leukemia, -5.15% (active); with SR leukemia, -12.5% (active); in the assay on RPMI-8226 leukemia, 19.3%; in the assay on OVCAR-8 ovarian, 30.6%; with OVCAR-5 ovarian it was 102%. The growth in the assay with OVCAR-4 ovarian is 104%; with SK-OV-3 ovarian, 107%; in the assay on IGROV1 ovarian it was 61.4%; with OVCAR-3 ovarian, -58.5% (active); in the assay on HS 578T breast, 106%; in the assay on NCI/ADR-RES ovarian, 96.2%.

Take `CNC(=O)c1cc(Oc2ccc(NC(=O)c3nc(S(C)(=O)=O)sc3-c3ccc(F)cc3)cc2)ccn1`: the growth with EKVX NSCLC is 77.8%; in the assay with SN12C renal, 97.5%; in the assay with UO-31 renal, 87.5%; in the assay on TK-10 renal, 77%; in the assay with ACHN renal, 90.8%; in the assay with A498 renal, 99.6%. The growth in the assay on CCRF-CEM leukemia is 85.9%; in the assay with MOLT-4 leukemia, 83.1%; with SR leukemia, 88%; in the assay with RPMI-8226 leukemia it was 15.9%; with OVCAR-8 ovarian, 102%; in the assay with OVCAR-5 ovarian it was 107%. The growth in the assay on OVCAR-4 ovarian was 91.7%; in the assay with SK-OV-3 ovarian, 118%; in the assay with IGROV1 ovarian it was 100%; in the assay on OVCAR-3 ovarian, 50%; with HS 578T breast it was 101%; with NCI/ADR-RES ovarian, 94.7%.

With `CNC(=O)c1cc(Oc2ccc(NC(=O)c3[nH]c(SC)nc3-c3ccc(F)cc3)cc2)ccn1`, the growth with EKVX NSCLC is 63.7%; with SN12C renal it was 39.2%; in the assay on UO-31 renal, 60.5%; with TK-10 renal, 88.3%; in the assay with ACHN renal, 39.8%; with A498 renal, 61.1%. The growth in the assay on CCRF-CEM leukemia was 85.3%; with MOLT-4 leukemia it was 38.4%; in the assay on SR leukemia, 63.1%; in the assay with RPMI-8226 leukemia, 43.8%; in the assay on OVCAR-8 ovarian it was 69.1%; in the assay on OVCAR-5 ovarian, 99.9%. Moreover, the growth in the assay with OVCAR-4 ovarian is 60.8%; in the assay with SK-OV-3 ovarian it was 34.1%; in the assay on IGROV1 ovarian it was 55%; in the assay on OVCAR-3 ovarian, 88.2%; in the assay on NCI/ADR-RES ovarian, 67.4%.

For `CCCc1n(Cc2ccc3ccccc3n2)cc[n+]1Cc1ccc2ccccc2n1`, the growth in the assay with EKVX NSCLC was 58.1%; in the assay with SN12C renal it was 9.65% (active); in the assay on UO-31 renal, 86.5%; in the assay on TK-10 renal it was 62.1%; in the assay on ACHN renal it was 98.1%; in the assay on A498 renal, 35.4%. Besides, the growth with CCRF-CEM leukemia was 36.2%; in the assay on MOLT-4 leukemia, 23.2%; with SR leukemia, 13%; in the assay with RPMI-8226 leukemia it was -10.8% (active); with OVCAR-8 ovarian, 35.6%; in the assay with OVCAR-5 ovarian it was 47.7%. Besides, the growth with OVCAR-4 ovarian was 8.56% (active); with SK-OV-3 ovarian, 61.6%; with OVCAR-3 ovarian, 9.64% (active); in the assay on HS 578T breast, 58.8%; in the assay with NCI/ADR-RES ovarian it was 98.4%.

As to `CC(C)NCCCCCNc1cc(O)cc2cccnc12`, the growth in the assay with EKVX NSCLC was -8.81% (active); in the assay on SN12C renal, 59%; in the assay on UO-31 renal, 88.4%; in the assay with TK-10 renal, 124%; in the assay on ACHN renal, 102%; in the assay on A498 renal it was 79.1%. In addition, the growth was 94.3% in the assay on CCRF-CEM leukemia; 16% in the assay with MOLT-4 leukemia; 22.5% with SR leukemia; 66.6% with RPMI-8226 leukemia; 31.3% with OVCAR-8 ovarian; 98.8% with OVCAR-5 ovarian. The growth with OVCAR-4 ovarian was -5.19% (active); in the assay on SK-OV-3 ovarian, 65.6%; in the assay on IGROV1 ovarian, 32.2%; in the assay with OVCAR-3 ovarian, 28.3%; in the assay on HS 578T breast it was 88.8%; in the assay on NCI/ADR-RES ovarian, 100%.

On to `CC(=O)[C@@]1(O)[C@H](C)C[C@H]2[C@@H]3C=C(C)C4=Cc5c(cnn5-c5ccccc5)C[C@]4(C)[C@H]3[C@@H](O)C[C@@]21C`, for which the growth was 13.2% with EKVX NSCLC; 41.3% with SN12C renal; -4.99% (active) with UO-31 renal; 34.5% in the assay on TK-10 renal; 42.3% in the assay on ACHN renal; -16.8% (active) with A498 renal. The growth in the assay on CCRF-CEM leukemia was -28% (active); in the assay on OVCAR-8 ovarian it was 37.3%; with OVCAR-5 ovarian, 40.6%; in the assay with OVCAR-4 ovarian it was 56.5%; in the assay with SK-OV-3 ovarian, 38.7%; with IGROV1 ovarian, -16.8% (active). The growth in the assay with OVCAR-3 ovarian was 8.02% (active); with HS 578T breast, 5.32% (active); with NCI/ADR-RES ovarian, 27.1%.
